± gives the standard deviation of the averaged measurements. Targets with the largest changes are over-represented here; the source holds about 5,400 in all.
Compound: Nc1nc2c(ncn2[C@@H]2O[C@H](COP(=O)(O)OP(=O)(O)OP(=O)(O)O)[C@@H](O)[C@H]2O)c(=O)[nH]1 [guanosine triphosphate]
Assay: NP40-soluble protein abundance relative to vehicle (solubility fold change) (ratio); higher = more soluble protein in presence of GTP
Method in brief: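 Values are fold changes against the detergent-processed vehicle, based on vsn-normalised intensities. Jurkat crude lysate was treated at eight concentrations from 0.1 to 10 mM (10 min at room temperature, then 3 min at 37 °C), solubilised with 0.8% NP40 and benzonase, ultracentrifuged and analysed by TMT-labelled LC-MS/MS over three independent experiments.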

UniProt Q8IZ83, sequence (Q8IZ83 whole entry): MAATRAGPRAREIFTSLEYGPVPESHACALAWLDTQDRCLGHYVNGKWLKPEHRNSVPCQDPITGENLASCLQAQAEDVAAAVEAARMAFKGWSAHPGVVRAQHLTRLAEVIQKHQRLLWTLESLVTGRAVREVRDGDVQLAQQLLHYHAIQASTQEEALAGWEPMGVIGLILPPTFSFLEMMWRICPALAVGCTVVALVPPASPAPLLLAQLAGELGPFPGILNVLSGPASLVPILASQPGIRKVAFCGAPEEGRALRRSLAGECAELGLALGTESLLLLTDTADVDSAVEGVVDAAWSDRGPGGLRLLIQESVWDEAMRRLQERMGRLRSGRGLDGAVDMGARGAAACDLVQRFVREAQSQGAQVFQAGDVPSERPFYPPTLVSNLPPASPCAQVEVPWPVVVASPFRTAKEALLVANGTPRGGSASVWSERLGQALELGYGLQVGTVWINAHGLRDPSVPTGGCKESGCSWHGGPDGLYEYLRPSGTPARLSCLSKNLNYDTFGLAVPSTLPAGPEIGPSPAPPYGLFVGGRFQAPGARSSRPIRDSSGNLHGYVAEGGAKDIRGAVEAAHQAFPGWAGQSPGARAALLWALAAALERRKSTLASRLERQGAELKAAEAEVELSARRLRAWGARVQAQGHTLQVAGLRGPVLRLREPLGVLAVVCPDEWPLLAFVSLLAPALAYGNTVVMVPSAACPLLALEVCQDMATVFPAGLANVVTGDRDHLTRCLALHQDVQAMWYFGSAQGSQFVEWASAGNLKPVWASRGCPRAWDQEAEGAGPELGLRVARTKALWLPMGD
UniProt Q7KZN9, sequence (Q7KZN9 whole entry): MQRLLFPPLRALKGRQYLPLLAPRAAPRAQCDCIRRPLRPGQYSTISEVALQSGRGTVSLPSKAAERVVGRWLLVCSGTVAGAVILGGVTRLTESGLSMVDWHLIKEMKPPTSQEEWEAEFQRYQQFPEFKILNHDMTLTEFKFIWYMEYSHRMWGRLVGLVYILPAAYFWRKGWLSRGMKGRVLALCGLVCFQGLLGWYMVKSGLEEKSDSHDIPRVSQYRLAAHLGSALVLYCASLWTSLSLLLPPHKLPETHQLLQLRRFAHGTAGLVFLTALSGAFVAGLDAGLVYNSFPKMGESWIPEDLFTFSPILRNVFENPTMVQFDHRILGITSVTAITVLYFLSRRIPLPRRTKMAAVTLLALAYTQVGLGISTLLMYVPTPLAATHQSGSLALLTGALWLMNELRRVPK
UniProt Q04721, sequence (Q04721 whole entry): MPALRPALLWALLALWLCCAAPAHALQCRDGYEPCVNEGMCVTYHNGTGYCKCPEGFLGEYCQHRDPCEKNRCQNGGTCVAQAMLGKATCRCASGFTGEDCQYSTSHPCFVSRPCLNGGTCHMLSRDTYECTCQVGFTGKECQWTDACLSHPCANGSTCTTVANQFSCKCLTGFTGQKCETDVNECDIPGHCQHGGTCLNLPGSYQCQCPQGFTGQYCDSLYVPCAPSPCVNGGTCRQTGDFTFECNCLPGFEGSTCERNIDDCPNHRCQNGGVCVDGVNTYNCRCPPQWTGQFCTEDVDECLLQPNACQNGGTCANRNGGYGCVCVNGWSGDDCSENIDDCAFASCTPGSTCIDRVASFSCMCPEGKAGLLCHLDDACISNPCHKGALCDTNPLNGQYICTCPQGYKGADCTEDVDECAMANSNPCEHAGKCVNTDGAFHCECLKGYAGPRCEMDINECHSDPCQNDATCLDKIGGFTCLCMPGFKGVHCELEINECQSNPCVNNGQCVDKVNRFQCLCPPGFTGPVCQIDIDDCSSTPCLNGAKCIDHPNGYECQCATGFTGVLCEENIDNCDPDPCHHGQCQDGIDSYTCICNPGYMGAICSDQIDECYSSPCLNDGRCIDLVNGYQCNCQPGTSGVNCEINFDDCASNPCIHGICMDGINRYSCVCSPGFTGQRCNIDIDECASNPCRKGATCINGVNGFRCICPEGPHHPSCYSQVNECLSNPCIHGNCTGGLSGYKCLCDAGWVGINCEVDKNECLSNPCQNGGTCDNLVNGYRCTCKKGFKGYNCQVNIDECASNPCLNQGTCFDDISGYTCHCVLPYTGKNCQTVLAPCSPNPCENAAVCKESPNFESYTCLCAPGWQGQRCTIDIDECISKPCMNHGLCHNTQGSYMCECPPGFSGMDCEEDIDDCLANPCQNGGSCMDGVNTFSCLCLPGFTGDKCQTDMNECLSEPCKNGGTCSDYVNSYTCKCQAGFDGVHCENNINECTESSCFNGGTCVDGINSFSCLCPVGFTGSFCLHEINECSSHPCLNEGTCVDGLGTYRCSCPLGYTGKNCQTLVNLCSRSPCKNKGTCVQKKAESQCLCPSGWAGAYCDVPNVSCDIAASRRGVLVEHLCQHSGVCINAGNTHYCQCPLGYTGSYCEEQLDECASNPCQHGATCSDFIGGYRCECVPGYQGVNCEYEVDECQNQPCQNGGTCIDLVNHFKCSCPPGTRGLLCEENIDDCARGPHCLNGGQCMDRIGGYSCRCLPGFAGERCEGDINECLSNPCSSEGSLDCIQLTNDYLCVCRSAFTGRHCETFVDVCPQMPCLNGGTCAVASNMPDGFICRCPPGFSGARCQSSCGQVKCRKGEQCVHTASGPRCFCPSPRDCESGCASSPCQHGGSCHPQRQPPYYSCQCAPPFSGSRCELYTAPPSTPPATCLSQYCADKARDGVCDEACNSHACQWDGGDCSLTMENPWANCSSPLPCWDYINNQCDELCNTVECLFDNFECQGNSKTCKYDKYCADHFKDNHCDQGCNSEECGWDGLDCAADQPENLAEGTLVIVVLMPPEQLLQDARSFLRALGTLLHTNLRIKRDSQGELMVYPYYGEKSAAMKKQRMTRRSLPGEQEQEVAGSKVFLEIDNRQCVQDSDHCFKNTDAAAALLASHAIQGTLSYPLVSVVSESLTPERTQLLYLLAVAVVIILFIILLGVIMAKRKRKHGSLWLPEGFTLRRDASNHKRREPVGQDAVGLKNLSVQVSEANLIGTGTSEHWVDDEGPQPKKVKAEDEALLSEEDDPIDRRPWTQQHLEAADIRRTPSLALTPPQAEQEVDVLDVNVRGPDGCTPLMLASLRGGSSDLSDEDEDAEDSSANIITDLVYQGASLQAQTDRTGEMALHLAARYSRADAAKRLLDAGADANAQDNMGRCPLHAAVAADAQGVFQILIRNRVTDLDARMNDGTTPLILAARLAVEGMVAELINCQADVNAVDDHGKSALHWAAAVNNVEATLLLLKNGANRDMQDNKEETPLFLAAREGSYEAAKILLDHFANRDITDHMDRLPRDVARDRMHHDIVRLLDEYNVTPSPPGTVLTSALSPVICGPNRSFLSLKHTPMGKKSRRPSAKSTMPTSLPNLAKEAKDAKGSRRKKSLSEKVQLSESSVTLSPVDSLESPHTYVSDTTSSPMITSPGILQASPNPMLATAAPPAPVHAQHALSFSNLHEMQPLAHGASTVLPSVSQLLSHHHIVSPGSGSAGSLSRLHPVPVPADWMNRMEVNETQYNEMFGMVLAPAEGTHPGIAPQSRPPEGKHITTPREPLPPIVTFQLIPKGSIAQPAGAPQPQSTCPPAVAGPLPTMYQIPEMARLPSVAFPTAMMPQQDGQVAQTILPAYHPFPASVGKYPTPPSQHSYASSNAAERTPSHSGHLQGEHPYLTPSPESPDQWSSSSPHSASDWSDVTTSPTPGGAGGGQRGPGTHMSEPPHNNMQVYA
UniProt Q8IZ81, sequence (Q8IZ81 whole entry, one chain of several): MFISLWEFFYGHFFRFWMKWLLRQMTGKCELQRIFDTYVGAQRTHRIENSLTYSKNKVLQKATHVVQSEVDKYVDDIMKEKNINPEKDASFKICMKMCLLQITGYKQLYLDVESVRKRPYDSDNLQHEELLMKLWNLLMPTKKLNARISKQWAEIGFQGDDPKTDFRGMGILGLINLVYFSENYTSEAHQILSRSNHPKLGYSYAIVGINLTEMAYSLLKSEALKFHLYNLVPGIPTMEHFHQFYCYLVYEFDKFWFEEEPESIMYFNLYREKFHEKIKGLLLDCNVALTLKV
UniProt Q8NC56, sequence (Q8NC56 whole entry): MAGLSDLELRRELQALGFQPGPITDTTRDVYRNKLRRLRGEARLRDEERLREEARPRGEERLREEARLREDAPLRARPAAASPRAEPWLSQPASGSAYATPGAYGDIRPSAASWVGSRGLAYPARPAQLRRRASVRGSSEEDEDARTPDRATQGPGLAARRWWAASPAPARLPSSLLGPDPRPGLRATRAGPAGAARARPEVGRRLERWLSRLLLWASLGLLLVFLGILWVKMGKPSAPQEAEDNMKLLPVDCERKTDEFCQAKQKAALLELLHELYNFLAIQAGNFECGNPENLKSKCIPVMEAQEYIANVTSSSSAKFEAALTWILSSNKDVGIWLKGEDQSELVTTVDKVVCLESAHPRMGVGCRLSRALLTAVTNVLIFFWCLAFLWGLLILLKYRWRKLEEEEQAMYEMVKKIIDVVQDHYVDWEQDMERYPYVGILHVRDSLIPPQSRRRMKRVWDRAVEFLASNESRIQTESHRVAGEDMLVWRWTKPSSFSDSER
UniProt Q15843, sequence (Q15843 whole entry, one chain of several): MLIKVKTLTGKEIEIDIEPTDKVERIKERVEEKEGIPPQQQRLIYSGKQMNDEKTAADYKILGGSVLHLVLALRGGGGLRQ
UniProt Q86WQ0, sequence (Q86WQ0 whole entry): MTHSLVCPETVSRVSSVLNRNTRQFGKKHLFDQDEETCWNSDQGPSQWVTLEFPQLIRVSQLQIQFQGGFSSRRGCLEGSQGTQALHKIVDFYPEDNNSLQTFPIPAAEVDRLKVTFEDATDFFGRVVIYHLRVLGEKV
UniProt P61006, sequence (P61006 whole entry): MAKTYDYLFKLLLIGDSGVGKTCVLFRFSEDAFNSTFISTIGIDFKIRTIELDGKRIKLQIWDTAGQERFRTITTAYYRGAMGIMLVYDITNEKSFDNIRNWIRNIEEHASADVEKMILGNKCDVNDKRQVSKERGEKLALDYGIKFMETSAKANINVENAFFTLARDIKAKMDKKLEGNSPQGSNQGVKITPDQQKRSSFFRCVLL

Target	NP40-soluble protein abundance (concentration: 0.1mM)	NP40-soluble protein abundance (concentration: 0.5mM)	NP40-soluble protein abundance (concentration: 1mM)	NP40-soluble protein abundance (concentration: 2mM)	NP40-soluble protein abundance (concentration: 4mM)	NP40-soluble protein abundance (concentration: 6mM)	NP40-soluble protein abundance (concentration: 8mM)	NP40-soluble protein abundance (concentration: 10mM)
UniProt Q7KZN9|Q7KZN9-2	1.07 ± 0.024	1.05 ± 0.11	0.98 ± 0.035	0.961 ± 0.022	0.939 ± 0.052	0.924 ± 0.037	0.907 ± 0.029	0.931 ± 0.042
UniProt Q6WKZ4|Q6WKZ4-3	1.02 ± 0.049	0.951 ± 0.044	0.946 ± 0.05	0.921 ± 0.056	0.933 ± 0.058	0.901 ± 0.022	0.943 ± 0.057	0.89 ± 0.038
ZC3H13 (UniProt Q5T200)	1.01 ± 0.055	1.02 ± 0.063	1.07 ± 0.054	1.08 ± 0.063	1.12 ± 0.059	1.12 ± 0.055	1.24 ± 0.099	1.18 ± 0.1
UniProt Q15843|S4R3E9	1.1 ± 0.29	0.839 ± 0.092	1.25 ± 0.31	0.955 ± 0.21	1.09 ± 0.29	0.994 ± 0.18	1.11 ± 0.4	1.07 ± 0.25
SMC5 (UniProt Q8IY18)	1.026 ± 0.0089	1.06 ± 0.036	1.03 ± 0.025	1.02 ± 0.03	1.009 ± 0.0054	1.04 ± 0.019	1.05 ± 0.031	1.03 ± 0.021
RABGGTA (UniProt Q92696)	1.04 ± 0.026	1.04 ± 0.075	0.896 ± 0.022	0.916 ± 0.068	0.91 ± 0.037	0.889 ± 0.032	0.847 ± 0.037	0.849 ± 0.07
UniProt P80217|P80217-2	0.97 ± 0.043	1.01 ± 0.063	0.926 ± 0.044	0.902 ± 0.076	0.877 ± 0.059	0.911 ± 0.067	0.934 ± 0.052	0.938 ± 0.051
UniProt Q12789|Q12789-3	1.08 ± 0.051	1.08 ± 0.093	1.1 ± 0.1	1.13 ± 0.09	1.13 ± 0.1	1.1 ± 0.077	1.1 ± 0.11	1.1 ± 0.11
UniProt Q8N5G2	1.07 ± 0.1	1.03 ± 0.089	1.12 ± 0.15	1.3 ± 0.057	1.26 ± 0.24	1.16 ± 0.17	1.24 ± 0.21	1.43 ± 0.25
UniProt Q13642-1|Q13642-4|Q13642-5	1.07 ± 0.16	1.09 ± 0.17	0.946 ± 0.13	0.921 ± 0.14	0.932 ± 0.12	0.911 ± 0.12	0.952 ± 0.093	0.915 ± 0.15
UniProt Q86WQ0|Q86WQ0-2	0.973 ± 0.06	0.939 ± 0.017	0.882 ± 0.094	0.9 ± 0.082	0.884 ± 0.14	0.897 ± 0.096	0.849 ± 0.13	0.862 ± 0.099
DDX1 (UniProt Q92499)	1.02 ± 0.024	1.02 ± 0.066	0.941 ± 0.027	0.971 ± 0.072	0.997 ± 0.059	0.993 ± 0.063	0.971 ± 0.013	0.961 ± 0.038
UniProt Q8WXA9-2	1.02 ± 0.067	1.11 ± 0.044	1.14 ± 0.077	1.12 ± 0.082	1.15 ± 0.067	1.11 ± 0.07	1.18 ± 0.035	1.18 ± 0.1
UniProt Q13427|E9PG73	0.978 ± 0.092	1.11 ± 0.12	1.18 ± 0.13	1.16 ± 0.098	1.09 ± 0.13	1.12 ± 0.12	1.21 ± 0.18	1.2 ± 0.2
UniProt Q86U86|Q86U86-8|Q86U86-2|Q86U86-4|Q86U86-5|Q86U86-7|Q86U86-9	1.07 ± 0.048	1.14 ± 0.078	1.21 ± 0.092	1.38 ± 0.11	1.53 ± 0.12	1.61 ± 0.16	1.72 ± 0.16	1.78 ± 0.18
UniProt P61981	0.845 ± 0.11	0.811 ± 0.067	1.01 ± 0.14	0.987 ± 0.076	0.942 ± 0.075	0.968 ± 0.12	0.912 ± 0.15	1.05 ± 0.16
LDB1 (UniProt Q86U70)	1.066 ± 0.0088	1.04 ± 0.05	1 ± 0.056	0.989 ± 0.024	0.938 ± 0.043	0.951 ± 0.021	0.968 ± 0.047	0.931 ± 0.036
UniProt Q8N3X1|Q8N3X1-2	1.05 ± 0.043	1.01 ± 0.076	1.09 ± 0.022	1.27 ± 0.017	1.39 ± 0.024	1.64 ± 0.031	1.77 ± 0.15	2.04 ± 0.24
CUL4A (UniProt Q13619)	1.07 ± 0.041	1.09 ± 0.077	1.02 ± 0.045	1.03 ± 0.11	0.989 ± 0.09	0.987 ± 0.076	0.987 ± 0.061	0.934 ± 0.042
UniProt Q49A26|Q49A26-3|Q49A26-4	1.044 ± 0.0023	1.06 ± 0.036	1.15 ± 0.03	1.27 ± 0.028	1.52 ± 0.16	1.72 ± 0.026	1.97 ± 0.078	2.27 ± 0.094
LEMD2 (UniProt Q8NC56)	1.09 ± 0.04	1.22 ± 0.11	1.32 ± 0.076	1.34 ± 0.15	1.34 ± 0.088	1.42 ± 0.11	1.48 ± 0.14	1.49 ± 0.21
UniProt Q8IZ81|D6RBS5	1.12 ± 0.15	1.15 ± 0.2	0.932 ± 0.066	0.934 ± 0.069	0.944 ± 0.063	0.877 ± 0.048	0.958 ± 0.13	0.802 ± 0.051
RAB8A (UniProt P61006)	0.928 ± 0.03	0.95 ± 0.039	0.903 ± 0.041	0.849 ± 0.068	0.812 ± 0.064	0.858 ± 0.085	0.828 ± 0.046	0.81 ± 0.075
NOTCH2 (UniProt Q04721)	0.991 ± 0.023	1.03 ± 0.042	1.086 ± 0.0064	1.12 ± 0.069	0.967 ± 0.22	1.08 ± 0.23	1.08 ± 0.028	1.06 ± 0.08
SLC25A24 (UniProt Q6NUK1)	0.934 ± 0.055	0.93 ± 0.033	0.857 ± 0.039	0.854 ± 0.014	0.837 ± 0.026	0.845 ± 0.024	0.809 ± 0.061	0.817 ± 0.057
UniProt P78563|P78563-2|P78563-3|P78563-4|P78563-5|P78563-6	1.05 ± 0.12	1.03 ± 0.13	1.007 ± 0.0033	1.07 ± 0.053	1.11 ± 0.044	1.16 ± 0.062	1.15 ± 0.031	1.16 ± 0.1
Q5VWV2|Q8TEW0|Q8TEW0-11|Q8TEW0-2|Q8TEW0-4|Q8TEW0-5|Q8TEW0-8 (UniProt Q8TEW0)	1.02 ± 0.11	1.02 ± 0.084	1.05 ± 0.098	1.07 ± 0.089	1.17 ± 0.14	1.15 ± 0.14	1.2 ± 0.14	1.19 ± 0.1
MDC1 (UniProt Q14676)	1.1 ± 0.024	1.14 ± 0.042	1.23 ± 0.053	1.41 ± 0.11	1.66 ± 0.17	1.77 ± 0.21	1.86 ± 0.29	1.92 ± 0.36
ALDH16A1 (UniProt Q8IZ83)	1.11 ± 0.033	1.1 ± 0.076	1.13 ± 0.13	1.15 ± 0.12	1.16 ± 0.17	1.15 ± 0.15	1.16 ± 0.16	1.11 ± 0.15
Q5STZ8|Q8NE71 (UniProt Q8NE71)	1.03 ± 0.023	1.02 ± 0.019	0.96 ± 0.053	0.987 ± 0.043	0.993 ± 0.06	0.997 ± 0.046	0.994 ± 0.066	0.984 ± 0.092

Reference: the supplement of paper PMC6411743
